Source: PubChem (National Center for Advancing Translational Sciences (NCATS))
A selection: hits, their analogues and other compounds. The true share with any hit is near 15%.
SARS PLpro yeast – SARS-CoV PLP inhibition in yeast; hit rate 0.19% among 330,000; S. cerevisiae expressing SARS-CoV PLpro, growth rescue; Potency, µM (highest dose often 32.9 µM), actives largely listed as activators; calls by dose curve; further: nearly all actives have a fitted effect of over 55% in size
Pf growth 96h – P. falciparum growth inhibition at 96 hour, primary screen for plastid delayed-death inhibitors; Potency, µM (top dose mostly 28.7 µM), usual class: inhibitors; P. falciparum luciferase reporter growth, 96 h; AID 504834; hit rate 6.9% among 320,000
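Delayed-death screen, second-generation endpoint: infected erythrocytes, 2% hematocrit, 0.05% parasitemia final; 96 hours at 37 C, 5% CO2; luciferase detection reagent; luminescence decrease equals reduced growth.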
HCMV antiviral – blocks human cytomegalovirus replication; HFF cells, HCMV-luciferase reporter, 72 h; hits give low values; activity change, negative = inhibition, % at 57.5 µM; hit rate 4.5% among 410,000; in the data active means activity change below about -60%; inconclusive means no clear call, values can overlap the other calls; inactive means above about -39%
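Two-dose cell screen: HFF monolayers treated with compounds and infected with luciferase-expressing HCMV at 1 PFU/cell, 72 h at 37C, then lysed for luciferase measurement.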
Sm TGR block – blocks Schistosoma mansoni thioredoxin glutathione reductase. Q962Y6. purified TGR, DTNB reduction, TNB absorbance 405 nm. Potency, µM (highest dose often 114 µM), usual class: inhibitors. hit rate 3% among 360,000; further: nearly all actives have a fitted effect of over 60% in size
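TGR 20 nM + NADPH 100 uM (dispensed conc.), cpd preinc 15 min RT; start with NADPH (500 uM addition) then DTNB (15 mM addition). Kinetic TNB absorbance, 405 nm filter. Four-parameter Hill fit across titration.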
Pf growth 48h – inhibits P. falciparum growth in the first generation, 48 h | P. falciparum luciferase growth in erythrocytes, 48 h | Potency, µM (series often up to 28.7 µM), actives largely listed as inhibitors | hit rate 5.9% among 310,000 | AID 504832
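In quantitative HTS format, infected erythrocytes bearing luciferase-reporter parasites were treated for a single generation at 37 C. Luminescence after adding detection reagent served as the growth measure.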
HCV inhibitor – HCV inhibition; Huh7.5.1 HCVcc-Cre infection, luciferase reporter, 44 h; Potency, µM (top dose mostly 41.8 µM), usual class: inhibitors; hit rate 3.4% among 340,000; AID 651820
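A cell-based infection assay in which seeded cells (1,000 per well) receive test compound after 4 h, are inoculated with HCVcc-Cre at approximately 0.5 moi, and are incubated 44 h before luminescence detection.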
Large screens that a line does not name were inactive. Unless noted, the call rests on the fitted dose curve; in most records, active means well fitted curve in the direction sought with a large enough effect; inconclusive means small, poorly fitted or top-dose-only effect, or another doubt; inactive means no such curve, though single readings can be large; an effect the other way counts as inactive or inconclusive.

CN1CCN(c2cccc3c2S(=O)(=O)N[C@@H](Cc2ccccc2)CO3)CC1	none (no result: SARS PLpro yeast, Pf growth 96h, Sm TGR block, Pf growth 48h, HCV inhibitor)
CCN1CCN(Cc2ccc(NC(=O)c3cc(NC(=O)c4cnn(-c5ccccc5)c4N)cc(OC)c3)cc2C(F)(F)F)CC1	Pf growth 96h 0.828µM, Pf growth 48h 1.85µM
CCC(C)c1ccc(N(C(=O)c2ccco2)C(C(=O)NC2CCCC2)c2cccnc2)cc1 (stereo not given)	Pf growth 48h 1.9µM, HCV inhibitor inconclusive
CC1(C)Oc2ccc3ccc(=O)oc3c2C(N2CCCCC2)C1O (stereo not given)	Sm TGR block 35µM, Pf growth 48h inconclusive
Cc1[nH]c2ccccc2c1N=Nc1cccc(C(=O)O)c1	none
CCc1ccccc1NC(=O)CN(c1ccc(OC)cc1OC)S(=O)(=O)c1ccccc1	SARS PLpro yeast inconclusive, Pf growth 96h inconclusive, HCMV antiviral inconclusive, Pf growth 48h inconclusive
Cc1ccc(CNC(=O)Cn2c(=O)c3sccc3n(Cc3ccc([N+](=O)[O-])cc3)c2=O)cc1	HCMV antiviral inconclusive
O=C(CSc1nnc(CNC(=O)c2c(F)cccc2Cl)o1)NCc1ccc(F)cc1	Pf growth 96h inconclusive
O=C(Cc1ccccc1F)N1CCC(c2nc3c(nnn3Cc3cccc(Cl)c3)c(=O)[nH]2)CC1	HCMV antiviral -62.0 (no result: SARS PLpro yeast, Pf growth 96h, Pf growth 48h, HCV inhibitor)
CCc1nnc(NS(=O)(=O)c2ccc(NC(=O)c3ccc(Cl)cc3)cc2)s1	Pf growth 96h inconclusive, Pf growth 48h inconclusive
CCn1ccc2cc(S(=O)(=O)N3CCC(C(=O)NCC(C)c4ccccc4)CC3)ccc21 (stereo not given)	none (no result: SARS PLpro yeast, Pf growth 96h, Pf growth 48h, HCV inhibitor)
CC(C)Cc1ccc(C(C)C(=O)Nc2ncccn2)cc1 (stereo not given)	none (no result: Sm TGR block)
O=C(Nc1ccc(-c2csc(Nc3ccc(Cl)cc3)n2)cc1)c1cccc(C(F)(F)F)c1	Pf growth 96h 10µM, HCMV antiviral inconclusive, Pf growth 48h inconclusive, HCV inhibitor 11µM
Cc1ccc(-n2c(=O)[nH]c3c(C(N)=O)nc(CC(C)C)nc32)cc1	Pf growth 96h 1.65µM, Pf growth 48h inconclusive, HCV inhibitor inconclusive
CCCc1cc(=O)oc2cc(OC(C)C(=O)NC3CC(C)(C)NC(C)(C)C3)ccc12 (stereo not given)	Pf growth 96h inconclusive, Pf growth 48h inconclusive, HCV inhibitor inconclusive
COc1ccc(CN2CCN(Cc3ccc4cc(F)ccc4n3)CC2CCO)c(C)c1C (stereo not given)	SARS PLpro yeast inconclusive, Pf growth 96h inconclusive, Sm TGR block 22µM, Pf growth 48h inconclusive, HCV inhibitor inconclusive
CCOc1ccc(Oc2ccc(NC(=O)CSc3nncn3C)cc2)cc1	HCV inhibitor inconclusive
Cc1cc(=O)[nH]c(SCC(=O)C23CC4CC(CC(C4)C2)C3)c1C#N	Sm TGR block 16µM
COc1cccc(OC)c1OCCCN1CCC(Cc2ccccc2)CC1	Pf growth 96h inconclusive, Pf growth 48h inconclusive, HCV inhibitor 11.2µM
Clc1ccc(CN2CCN(c3ncccn3)CC2)c(Cl)c1	none
CCCOc1cccc(C2c3c(oc4ccc(F)cc4c3=O)C(=O)N2CCc2ccc(OC)cc2)c1 (stereo not given)	none (no result: SARS PLpro yeast, Pf growth 96h, Pf growth 48h, HCV inhibitor)
CCOc1ccc2nc3cc(N=Nc4ccc(N)nc4N)ccc3c(N)c2c1	HCV inhibitor 11µM (no result: SARS PLpro yeast, Pf growth 96h, HCMV antiviral, Sm TGR block, Pf growth 48h)
CN[C@H]1C[C@@H](c2ccccc2)N(C(C)=O)C[C@H]1CO	none (no result: SARS PLpro yeast, Pf growth 96h, Sm TGR block, Pf growth 48h, HCV inhibitor)
COc1ccc(OC)c(-n2c(C)ccc2-c2ccc(S(C)(=O)=O)cc2)c1	Pf growth 96h inconclusive (no result: Pf growth 48h)
Cc1cccc(NC(=O)NC2CCCCCCC2)c1	none
O=C(Nc1ccc(F)cc1)c1sccc1SCc1cccc(C(F)(F)F)c1	Pf growth 96h inconclusive, Pf growth 48h 9.3µM
COc1ccc(C(=O)/C(=C/O)N=Nc2ccc(F)cc2)cc1	Pf growth 96h inconclusive, HCMV antiviral inconclusive, HCV inhibitor inconclusive
O=C(c1cccc(F)c1)N1CC(=O)N2[C@@H](CO)[C@@H](c3ccc(Br)cc3)[C@@H]2C1	none (no result: SARS PLpro yeast, Pf growth 96h, Sm TGR block, Pf growth 48h, HCV inhibitor)
COc1ccc(C(=O)NCCC2=CCCCC2)cc1[N+](=O)[O-]	HCV inhibitor inconclusive
Cc1ccc(-n2[nH]c(C)c(C=Nc3cc(C)ccn3)c2=O)cc1	Pf growth 96h 7.38µM
CC(=O)N1c2ccc(Cl)cc2C2OCCC2C1c1ccco1 (stereo not given)	Pf growth 96h inconclusive, HCMV antiviral -66.1, Pf growth 48h inconclusive
